Test results: PubChem BioAssay (Tox21)
Inconclusive results are not listed. The source made the active and inactive calls. The call rests on the fitted dose curve; in most records, active means well fitted curve in the direction sought with a large enough effect in the repeat runs; inconclusive means weak or mixed curves; inactive means no such curve, though single readings can be large; an effect the other way counts as inactive or inconclusive.

What was measured:
[1] = qHTS RealTime-Glo MT Cell Viability Assay in HEK293 cells - 16 hour (AID 1224872); further: top concentration of the series differs between compounds; nearly all actives have a fitted effect of over 50% in size
Outline: (§1)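 Reads taken at 0, 8, 16, 24, 32 and 40 h from the same wells. HEK293 cells (600/well) carried RealTime-Glo reagents from seeding, with compound added after a 5 h settle at 37 C.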

[2] = qHTS RealTime-Glo MT Cell Viability Assay in HepG2 cells - 8 hour (AID 1224873); further: nearly all actives have a fitted effect of over 55% in size
Outline: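 HepG2 cells (600/well) mixed with RealTime-Glo MT reagent, settled 5 h at 37 C/5% CO2 before compound addition. Nonlytic NanoLuc luminescence from viable-cell prosubstrate reduction read repeatedly during 40 h treatment at 37 C.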

[3] = qHTS RealTime-Glo MT Cell Viability Assay in HEK293 cells - 40 hour (AID 1224874); details: RealTime-Glo luminescence; max response: stronger effect = lower value; further: nearly all actives have a fitted effect of over 50% in size
Outline: (§2)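 Cells were seeded together with NanoLuc luciferase and a prosubstrate that viable cells reduce to a luciferase substrate. After a 5 h incubation at 37 C/5% CO2, compounds were added and luminescence was measured repeatedly during 40 h of treatment.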

[4] = A CellTox Green Cytotoxicity Assay to monitor cytotoxicity in HEK293 cells - 24 hour (AID 1224875); further: series mostly up to about 77 µM; nearly all actives have a fitted effect of over 45% in size
Outline: (§3)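 Nonlytic real-time cytotoxicity: HEK293 + CellTox Green reagent plated, 5 h preincubation, pintool compound addition (23 nL in DMSO), 37 C for 40 h, fluorescence measured at successive time points.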

[5] = A CellTox Green Cytotoxicity Assay to monitor cytotoxicity in HepG2 cells - 16 hour (AID 1224876); further: nearly all actives have a fitted effect of over 45% in size
Outline: (§4)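 Read-out is fluorescence of a cyanine dye excluded from live cells that stains DNA of dead HepG2 cells, with signal proportional to cytotoxicity. Plates were read at 0, 8, 16, 24, 32 and 40 h after compound addition.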

[6] = qHTS RealTime-Glo MT Cell Viability Assay in HepG2 cells - 32 hour (AID 1224877); further: nearly all actives have a fitted effect of over 55% in size
Outline: (§5)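 HepG2 suspension premixed with RealTime-Glo reagents is plated at 600 cells per well and left 5 h at 37 C/5% CO2. Compounds in DMSO then go in, and bioluminescence reflecting viable cell number is recorded over 40 h.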

[7] = A CellTox Green Cytotoxicity Assay to monitor cytotoxicity in HepG2 cells - 24 hour (AID 1224878); further: nearly all actives have a fitted effect of over 45% in size
Outline: as §4

[8] = A CellTox Green Cytotoxicity Assay to monitor cytotoxicity in HepG2 cells - 40 hour (AID 1224879); further: nearly all actives have a fitted effect of over 40% in size
Outline: as §4

[9] = qHTS RealTime-Glo MT Cell Viability Assay in HEK293 cells - 0 hour (AID 1224880); further: top concentration of the series differs between compounds; nearly all actives have a fitted effect of over 45% in size
Outline: as §2

[10] = A CellTox Green Cytotoxicity Assay to monitor cytotoxicity in HEK293 cells - 32 hour (AID 1224881); further: nearly all actives have a fitted effect of over 40% in size
Outline: as §3

[11] = A CellTox Green Cytotoxicity Assay to monitor cytotoxicity in HepG2 cells - 0 hour (AID 1224882); further: nearly all actives have a fitted effect of over 35% in size
Outline: as §4

[12] = A CellTox Green Cytotoxicity Assay to monitor cytotoxicity in HepG2 cells - 32 hour (AID 1224883); further: nearly all actives have a fitted effect of over 50% in size
Outline: as §4

[13] = A CellTox Green Cytotoxicity Assay to monitor cytotoxicity in HEK293 cells - 8 hour (AID 1224884); further: nearly all actives have a fitted effect of over 35% in size
Outline: as §3

[14] = qHTS RealTime-Glo MT Cell Viability Assay in HepG2 cells - 16 hour (AID 1224885); further: nearly all actives have a fitted effect of over 50% in size
Outline: as §5

[15] = qHTS RealTime-Glo MT Cell Viability Assay in HEK293 cells - 24 hour (AID 1224886)
Outline: as §1

[16] = qHTS RealTime-Glo MT Cell Viability Assay in HEK293 cells - 8 hour (AID 1224887)
Outline: as §2

[17] = A CellTox Green Cytotoxicity Assay to monitor cytotoxicity in HEK293 cells - 16 hour (AID 1224888); further: nearly all actives have a fitted effect of over 35% in size
Outline: as §3

[18] = A CellTox Green Cytotoxicity Assay to monitor cytotoxicity in HepG2 cells - 8 hour (AID 1224890); further: nearly all actives have a fitted effect of over 45% in size
Outline: as §4

[19] = qHTS assay to identify small molecule antagonists of the estrogen receptor alpha (ER-alpha) signaling pathway using the BG1 cell line in the presence of 0.1 nM 17-beta-estradiol - cell viability counter screen (AID 1259241); further: nearly all actives have a fitted effect of over 40% in size
Outline: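 VM7Luc4E2 cells (endogenous full-length ER-alpha, 4xERE-luciferase), cultured 5 days in charcoal-stripped serum, exposed to compounds with 0.1 nM 17beta-estradiol (final) for 22 hr at 37C. Viability read in same wells as live-cell protease fluorescence after 30 min.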

[20] = qHTS RealTime-Glo MT Cell Viability Assay in HepG2 cells - 0 hour (AID 1224889); further: nearly all actives have a fitted effect of over 50% in size
Outline: as §5
On the % scale 0 is the no-effect control and ±100 the full control effect.

Clc1cc(Cl)cc(Cl)c1
inactive: Potency [1] | outcome [2] | max response [3] 12.7% | outcome [4] | outcome [5] | Potency [6] | outcome [7] | Potency [8] | Potency [9] | outcome [10] | Potency [11] | Potency [12] | outcome [13] | outcome [14] | Potency [15] | Potency [16] | outcome [17] | outcome [18] | outcome [19]

C=CN1CCCCCC1=O
inactive: Potency [1] | outcome [2] | max response [3] 3.47% | outcome [4] | outcome [5] | Potency [6] | outcome [7] | Potency [8] | Potency [9] | outcome [10] | Potency [11] | Potency [12] | outcome [13] | outcome [14] | Potency [16] | outcome [17] | Potency [20] | outcome [18] | outcome [19]

N[C@@H](CCC(=O)O)C(=O)O
inactive: Potency [1] | outcome [2] | max response [3] -0.971% | outcome [4] | outcome [5] | Potency [6] | outcome [7] | Potency [8] | Potency [9] | outcome [10] | Potency [11] | Potency [12] | outcome [13] | outcome [14] | Potency [15] | Potency [16] | outcome [17] | outcome [18] | outcome [19]

c1ccc2sc(SN3CCOCC3)nc2c1
inactive: Potency [1] | outcome [2] | max response [3] 4.29% | outcome [4] | outcome [5] | Potency [6] | outcome [7] | Potency [8] | Potency [9] | outcome [10] | Potency [11] | Potency [12] | outcome [13] | outcome [14] | Potency [15] | Potency [16] | outcome [17] | outcome [18] | outcome [19]

Cc1ccc(-c2ccccc2C#N)cc1
inactive: Potency [1] | outcome [2] | max response [3] 1.26% | outcome [4] | outcome [5] | Potency [6] | outcome [7] | Potency [8] | Potency [9] | outcome [10] | Potency [11] | Potency [12] | outcome [13] | outcome [14] | Potency [15] | Potency [16] | outcome [17] | Potency [20] | outcome [18] | outcome [19]

N[C@H](C(=O)O)[C@@H](O)c1ccc(O)c(O)c1
inactive: Potency [1] | outcome [2] | max response [3] 0.604% | outcome [4] | outcome [5] | Potency [6] | outcome [7] | Potency [8] | Potency [9] | outcome [10] | Potency [11] | Potency [12] | outcome [13] | outcome [14] | Potency [16] | outcome [17] | Potency [20] | outcome [18] | outcome [19]

CN1CCN(c2cc3c(nn2)Oc2ccccc2N3C)CC1
inactive: activity change, negative = cytotoxicity [1] 0.378% [at 15.8 µM] | viability change, negative = cytotoxic [2] -9.11% [at 15.8 µM] | max response [3] -0.461% | activity change [4] -12.9% [at 15.8 µM] | cytotoxicity increase [5] -0.721% [at 15.8 µM] | activity change, negative = cytotoxic [6] 3.07% [at 15.8 µM] | cytotoxicity [7] -2.46% [at 15.8 µM] | cytotoxicity increase [8] -1.51% [at 15.8 µM] | activity change, negative = cytotoxicity [9] -0.369% [at 15.8 µM] | cytotoxicity increase [10] -14.8% [at 15.8 µM] | cytotoxicity [11] 0.041% [at 15.8 µM] | cytotoxicity increase [12] -2% [at 15.8 µM] | cytotoxicity increase [13] -6.06% [at 15.8 µM] | activity change, negative = cytotoxic [14] -5.35% [at 15.8 µM] | activity change, negative = cytotoxicity [15] -1.39% [at 15.8 µM] | activity change, negative = cytotoxicity [16] 0.282% [at 15.8 µM] | activity change [17] -9.75% [at 15.8 µM] | activity change, negative = cytotoxicity [20] -7.1% [at 15.8 µM] | cytotoxicity increase [18] 1.91% [at 15.8 µM] | activity change, negative = cytotoxicity [19] -8.18% [at 19 µM]

CC(C)COC(=O)c1ccc(N)cc1
inactive: Potency [1] | outcome [2] | max response [3] -12.8% | outcome [4] | outcome [5] | Potency [6] | outcome [7] | Potency [8] | Potency [9] | outcome [10] | Potency [11] | Potency [12] | outcome [13] | outcome [14] | Potency [15] | Potency [16] | outcome [17] | Potency [20] | outcome [18] | outcome [19]

OCCc1ccccn1
inactive: Potency [1] | outcome [2] | max response [3] 3.13% | outcome [4] | outcome [5] | Potency [6] | outcome [7] | Potency [8] | Potency [9] | outcome [10] | Potency [11] | Potency [12] | outcome [13] | outcome [14] | Potency [15] | Potency [16] | outcome [17] | outcome [18] | outcome [19]

CC(C)NNC(=O)c1ccncc1
inactive: Potency [1] | outcome [2] | max response [3] 9.38% | outcome [4] | outcome [5] | Potency [6] | outcome [7] | Potency [8] | Potency [9] | outcome [10] | Potency [11] | Potency [12] | outcome [13] | outcome [14] | Potency [16] | outcome [17] | outcome [18] | outcome [19]

CCCCCC(=O)OCCc1ccccc1
inactive: Potency [1] | outcome [2] | max response [3] 5.56% | outcome [4] | outcome [5] | Potency [6] | outcome [7] | Potency [8] | Potency [9] | outcome [10] | Potency [11] | Potency [12] | outcome [13] | outcome [14] | Potency [15] | Potency [16] | outcome [17] | Potency [20] | outcome [18] | outcome [19]

C[N+]12CCC(CC1)C(OC(=O)C(O)(c1ccccc1)c1ccccc1)C2 (centres undefined)
inactive: Potency [1] | outcome [2] | max response [3] 4.99% | outcome [4] | outcome [5] | Potency [6] | outcome [7] | Potency [8] | Potency [9] | outcome [10] | Potency [11] | Potency [12] | outcome [13] | outcome [14] | Potency [16] | outcome [17] | outcome [18] | outcome [19]

CCOC(=O)c1ccccc1
inactive: Potency [1] | outcome [2] | max response [3] -0.292% | outcome [4] | outcome [5] | Potency [6] | outcome [7] | Potency [8] | Potency [9] | outcome [10] | Potency [11] | Potency [12] | outcome [13] | outcome [14] | Potency [16] | outcome [17] | Potency [20] | outcome [18] | outcome [19]
